Each structure is given as a SMILES string. Calls of active or inactive are those of the source. Rule as the data show it: active = inhibition above about 31%; inactive = the rest.

This passage reports viability and inhibition results from PubChem BioAssay.

The nature of the first test: reversal of MRP1-mediated doxorubicin resistance, pilot screen, H69AR cells, doxorubicin co-treatment (AID 601). Conditions: H69AR cells, CellTiter-Glo, 72 h; compound alone cytotoxicity; at 10 µM. (ATP-based viability assays read luminescence as a measure of living cells.)
As usually defined, the viability is a read-out of living cells in per cent, often relative to untreated cells. Take `CN(C)c1ccc(NC(=O)Cn2cc3c(n2)CCCC3)cc1`: the viability was 74%.
On to `CCOC(=O)c1cc(NC(=O)SCC(=O)O)c(C)nc1C`, for which the viability was 88.1%.
The same measure, in the same setting: the value for `Cc1nc2ccccc2c2oc(C(=O)NCC3COc4ccccc4O3)cc12` (stereo not drawn) was 88.4%; that for `O=C(CS(=O)(=O)c1cn(Cc2ccc(F)cc2)c2ccccc12)N1CCCCC1` was 99.9%.
The same measure, in the same setting: the value for `Cc1ccc(C2c3c(oc4ccccc4c3=O)C(=O)N2c2nnc(C(C)C)s2)o1` (stereo not drawn) was 11.2%; that for `Cc1cc(C)c2c(=O)n(CC(=O)NCCCN3CCN(c4ccccc4F)CC3)sc2n1` was 3.21%; that for `COc1ccccc1S(=O)(=O)Cc1ccc(C(=O)NCCN2CCCCCC2)o1` was 102%.
Take `COc1ccc(C2C(C(=O)Nc3cccnc3)=C(C)Nc3nc(-c4cccs4)nn32)cc1OC` (stereo not drawn): the viability amounted to 87.8%.
In the case of `Cc1cc(=O)oc2cc(OCC#N)ccc12`, the viability came to 99.4%.
Regarding `CC1=C(C(N)=O)C(c2ccccn2)n2nc(SCc3ccccc3)nc2N1` (stereo not drawn), the viability was 93.8%.
Still for that read-out and setting: the value for `OC1(c2cccc(C(F)(F)F)c2)CCN(c2ccc(-c3ccccc3)nn2)CC1` was 59%; that for `CCOC(=O)CSC1=C(C#N)C(c2ccc(C)o2)CC(=O)N1` (stereo not drawn) was 26.6%; that for `O=C(Nc1nc2c(s1)CCCC2)C1COc2ccccc2O1` (stereo not drawn) was 88.3%.
Still for that read-out and setting: the value for `Cc1ccccc1Cn1nc(C)c(NC(=O)c2noc3c2CCc2ccccc2-3)c1C` was 98.4%; that for `O=C(C1CC1)N1CCc2cc(Br)cc(S(=O)(=O)N3CCOCC3)c21` was 90.6%; that for `C/C=C/COC(=O)c1[nH]c2c(c1C)C(=O)CC(c1ccco1)C2` (stereo not drawn) was 24.4%.
Turning to `Cc1ccc2nc(NC(=O)Cn3cc4c(n3)CCCCC4)sc2c1`, the viability was 93%.
On the same count and under the same terms, the value for `Cn1c(=O)oc2cc(S(=O)(=O)N3CCN(c4ccccn4)CC3)ccc21` was 73.8%; that for `Cc1cccc(N(CC(=O)N2CCCC2)S(=O)(=O)c2ccccc2)c1C` was 88.5%; that for `CC(Sc1n[nH]c(=O)[nH]c1=O)C(=O)OCc1ccccc1` (stereo not drawn) was 99.9%.
The same measure, in the same setting: the value for `O=C(Nc1ccncc1)c1cc2ccccc2o1` was 105%; that for `CCOc1ccccc1NC(=O)C1CCCN(S(=O)(=O)c2cccc3cccnc23)C1` (stereo not drawn) was 78.1%; that for `O=C(Nc1nc(-c2ccncc2)cs1)C1COc2ccccc2O1` (stereo not drawn) was 64.8%.
Same read-out and setting: the value for `CC(C)C(CO)NC(=O)CC(=O)NC(CO)C(C)C` (stereo not drawn) was 103%.
As to `C(=N\n1cnnc1)/c1cccc(OCCOc2ccccc2)c1`, the viability was determined as 94.6%.
For `C/C=C/COC(=O)c1[nH]c2c(c1C)C(=O)CC(c1ccc(N(C)C)cc1)C2` (stereo not drawn), the viability was 41.9%.
For `Cc1ccc(C)c(N2CCN(CCCNC(=O)Cn3cc4c(n3)CCC(C)C4)CC2)c1` (stereo not drawn), the viability amounted to 26.6%.
The same measure, in the same setting: the value for `CCOC(=O)c1ccc(N=c2sc(C(=O)OC)cc(=O)n2Cc2ccco2)cc1` was 1.51%.
As for `Cc1ccccc1-c1nc(CN2CCC(C(=O)NC3CCN(Cc4ccccc4)CC3)CC2)c(C)o1`, the viability stood at 86.3%.
Same read-out and setting: the value for `CC(=O)n1cc(-c2ccncc2)c2ccccc21` was 85.3%.
Turning to `C/C=C/CSc1nc2c(c(=O)[nH]c(=O)n2C)n1Cc1ccc(C)cc1`, the viability is 35.5%.
The same measure, in the same setting: the value for `O=C(NCCN1C(=O)C2C3C=CC(C3)C2C1=O)Nc1ccccn1` (stereo not drawn) was 95.8%; that for `CC1CCCCN1S(=O)(=O)c1ccc(NC(=O)c2cccs2)cc1` (stereo not drawn) was 85.5%.
Still for that read-out and setting: the value for `CCOc1ccc(N(CC(=O)Nc2cccc(OC)c2)S(=O)(=O)c2c(C)noc2C)cc1` was 59.6%; that for `CCOC(=O)N1CCN(C(=O)CN(C2CCCCC2)S(=O)(=O)c2ccc(F)cc2)CC1` was 97.7%.
The same measure, in the same setting: the value for `COc1cccc(-c2nc(CS(=O)(=O)CC(=O)Nc3cc(C)ccc3C)c(C)o2)c1` was 66.1%; that for `Cc1cc(=O)oc2c1ccc1oc(/C(=N/O)c3ccccc3)c(C)c12` was 74.5%.
Consider `Cc1cc(/C=N/n2cnnc2)c(C)n1-c1cccc(Cl)c1`, for which the viability was 86.4%.
In the case of `Cc1cc(C)c2c(=O)n(CC(=O)NCCCN3CCOCC3)sc2n1`, the viability is 39.8%.

The next test can be described thus: 384-well plate pilot, post-Golgi transport modulator project, inhibition of yeast transport mutant growth (AID 636). Particulars: absorbance 615 nm, about 18 h, stronger effect = higher value.
By inhibition is commonly meant the change of the read-out against control, counted positive when it falls. Consider `CN(C)c1ccc(NC(=O)Cn2cc3c(n2)CCCC3)cc1`, for which the inhibition was -4.13% (inactive).
Still for that read-out and setting: the value for `CCOC(=O)c1cc(NC(=O)SCC(=O)O)c(C)nc1C` was 2.34% (inactive); that for `Cc1nc2ccccc2c2oc(C(=O)NCC3COc4ccccc4O3)cc12` (stereo not drawn) was 0.13% (inactive); that for `O=C(CS(=O)(=O)c1cn(Cc2ccc(F)cc2)c2ccccc12)N1CCCCC1` was -5.68% (inactive).
The same measure, in the same setting: the value for `Cc1ccc(C2c3c(oc4ccccc4c3=O)C(=O)N2c2nnc(C(C)C)s2)o1` (stereo not drawn) was -5.2% (inactive); that for `Cc1cc(C)c2c(=O)n(CC(=O)NCCCN3CCN(c4ccccc4F)CC3)sc2n1` was -4.8% (inactive).
As for `COc1ccccc1S(=O)(=O)Cc1ccc(C(=O)NCCN2CCCCCC2)o1`, the inhibition is -0.9% (inactive).
On the same count and under the same terms, the value for `COc1ccc(C2C(C(=O)Nc3cccnc3)=C(C)Nc3nc(-c4cccs4)nn32)cc1OC` (stereo not drawn) was 1.2% (inactive); that for `Cc1cc(=O)oc2cc(OCC#N)ccc12` was -5.07% (inactive); that for `CC1=C(C(N)=O)C(c2ccccn2)n2nc(SCc3ccccc3)nc2N1` (stereo not drawn) was -3.92% (inactive).
Same read-out and setting: the value for `OC1(c2cccc(C(F)(F)F)c2)CCN(c2ccc(-c3ccccc3)nn2)CC1` was 0.27% (inactive); that for `CCOC(=O)CSC1=C(C#N)C(c2ccc(C)o2)CC(=O)N1` (stereo not drawn) was -4.4% (inactive).
The same measure, in the same setting: the value for `O=C(Nc1nc2c(s1)CCCC2)C1COc2ccccc2O1` (stereo not drawn) was -4.27% (inactive); that for `Cc1ccccc1Cn1nc(C)c(NC(=O)c2noc3c2CCc2ccccc2-3)c1C` was 5.77% (inactive).
With `O=C(C1CC1)N1CCc2cc(Br)cc(S(=O)(=O)N3CCOCC3)c21`, the inhibition is -7.95% (inactive).
The same measure, in the same setting: the value for `C/C=C/COC(=O)c1[nH]c2c(c1C)C(=O)CC(c1ccco1)C2` (stereo not drawn) was -2.67% (inactive).
Same read-out and setting: the value for `Cc1ccc2nc(NC(=O)Cn3cc4c(n3)CCCCC4)sc2c1` was 0.51% (inactive).
The same measure, in the same setting: the value for `Cn1c(=O)oc2cc(S(=O)(=O)N3CCN(c4ccccn4)CC3)ccc21` was 0.26% (inactive); that for `Cc1cccc(N(CC(=O)N2CCCC2)S(=O)(=O)c2ccccc2)c1C` was -2.27% (inactive).
On to `CC(Sc1n[nH]c(=O)[nH]c1=O)C(=O)OCc1ccccc1` (stereo not drawn), for which the inhibition is -5.6% (inactive).
Still for that read-out and setting: the value for `O=C(Nc1ccncc1)c1cc2ccccc2o1` was -0.4% (inactive); that for `CCOc1ccccc1NC(=O)C1CCCN(S(=O)(=O)c2cccc3cccnc23)C1` (stereo not drawn) was -6.13% (inactive); that for `O=C(Nc1nc(-c2ccncc2)cs1)C1COc2ccccc2O1` (stereo not drawn) was 0.51% (inactive).
`CC(C)C(CO)NC(=O)CC(=O)NC(CO)C(C)C` (stereo not drawn): the inhibition was -4.8% (inactive).
The same measure, in the same setting: the value for `C(=N\n1cnnc1)/c1cccc(OCCOc2ccccc2)c1` was -4.53% (inactive); that for `C/C=C/COC(=O)c1[nH]c2c(c1C)C(=O)CC(c1ccc(N(C)C)cc1)C2` (stereo not drawn) was 2% (inactive).
On the same count and under the same terms, the value for `Cc1ccc(C)c(N2CCN(CCCNC(=O)Cn3cc4c(n3)CCC(C)C4)CC2)c1` (stereo not drawn) was -1.54% (inactive); that for `CCOC(=O)c1ccc(N=c2sc(C(=O)OC)cc(=O)n2Cc2ccco2)cc1` was -3.21% (inactive); that for `Cc1ccccc1-c1nc(CN2CCC(C(=O)NC3CCN(Cc4ccccc4)CC3)CC2)c(C)o1` was -5.87% (inactive).
Regarding `CC(=O)n1cc(-c2ccncc2)c2ccccc21`, the inhibition is -7.2% (inactive).
Consider `C/C=C/CSc1nc2c(c(=O)[nH]c(=O)n2C)n1Cc1ccc(C)cc1`, for which the inhibition was -1.6% (inactive).
On to `O=C(NCCN1C(=O)C2C3C=CC(C3)C2C1=O)Nc1ccccn1` (stereo not drawn), for which the inhibition is -3.6% (inactive).
Same read-out and setting: the value for `CC1CCCCN1S(=O)(=O)c1ccc(NC(=O)c2cccs2)cc1` (stereo not drawn) was -1.17% (inactive); that for `CCOc1ccc(N(CC(=O)Nc2cccc(OC)c2)S(=O)(=O)c2c(C)noc2C)cc1` was -4.4% (inactive).
On the same count and under the same terms, the value for `CCOC(=O)N1CCN(C(=O)CN(C2CCCCC2)S(=O)(=O)c2ccc(F)cc2)CC1` was -6% (inactive); that for `COc1cccc(-c2nc(CS(=O)(=O)CC(=O)Nc3cc(C)ccc3C)c(C)o2)c1` was -1.73% (inactive).
Same read-out and setting: the value for `Cc1cc(=O)oc2c1ccc1oc(/C(=N/O)c3ccccc3)c(C)c12` was 8.46% (inactive); that for `Cc1cc(/C=N/n2cnnc2)c(C)n1-c1cccc(Cl)c1` was -5.26% (inactive).
Regarding `Cc1cc(C)c2c(=O)n(CC(=O)NCCCN3CCOCC3)sc2n1`, the inhibition is -4.53% (inactive).
